Rows were chosen to be rich in hits. Some 10% of all compounds tested hit in one or more screens of this group.
PNC assembly inh: High Content Assay for Compounds that inhibit the Assembly of the Perinucleolar Compartment | hit rate 3.1% among 140,000 | PC3M PTB-GFP, PNC prevalence imaging, 16 h; stronger effect = lower value | activity change (PNC), negative = inhibition, % at 10 µM;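 active = readout at or below -70, meaning at least 70% loss of cells showing the perinucleolar compartment, a nuclear body marking cancer cells; inconclusive = readout between -30 and a set limit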;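 also: plate controls were DMSO wells for no effect and camptothecin positive control wells for full effect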
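Compounds are pinned in duplicate onto adhered PC3M cells stably expressing GFP-tagged PTB and incubated 16 h at 37 C. Cells are then fixed, nuclei stained with Hoechst, and PNC-positive cells counted.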
Lamin A splicing: qHTS Assay for Modulators of Lamin A Splicing. hit rate 0.01% among 200,000. HeLa LMNA splicing GFP/RFP minigene ratio, 48 h. Potency, µM (highest dose often 46.1 µM), without a hit: at the top dose ratio change, negative = inhibition, hits mostly inhibitors; active = well fitted inhibition curve with a large enough effect in the signal ratio, with a control signal flat, not every such curve was filed as active; inconclusive = small, poorly fitted or top-dose-only effect, or effect the other way, or a change in a side signal; the % refers to the signal ratio; also: potency is read from the fitted curve at half-maximal effect
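S3 HeLa cells stably expressing lamin A-EGFP splicing minigene plus DsRed2, 600 cells/well, 48 h compound exposure at 37C. Laser-scanning cytometry; analysed as GFP (500-530 nm)/RFP (575-640 nm) total intensity ratio; 0.5% DMSO vehicle.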
ALDH1A1 block: qHTS Assay for Inhibitors of Aldehyde Dehydrogenase 1 (ALDH1A1); Purified ALDH1A1, NADH fluorescence, propionaldehyde substrate; hit rate 7.3% among 220,000; Potency, µM (doses to about 75.3 µM), for inactives: top-dose activity, negative = inhibition, hits mostly inhibitors;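 also: potency is read from the fitted curve at half-maximal effect; plate controls were no enzyme wells and a reference inhibitor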
Target sequence (P00352 whole entry, looked up): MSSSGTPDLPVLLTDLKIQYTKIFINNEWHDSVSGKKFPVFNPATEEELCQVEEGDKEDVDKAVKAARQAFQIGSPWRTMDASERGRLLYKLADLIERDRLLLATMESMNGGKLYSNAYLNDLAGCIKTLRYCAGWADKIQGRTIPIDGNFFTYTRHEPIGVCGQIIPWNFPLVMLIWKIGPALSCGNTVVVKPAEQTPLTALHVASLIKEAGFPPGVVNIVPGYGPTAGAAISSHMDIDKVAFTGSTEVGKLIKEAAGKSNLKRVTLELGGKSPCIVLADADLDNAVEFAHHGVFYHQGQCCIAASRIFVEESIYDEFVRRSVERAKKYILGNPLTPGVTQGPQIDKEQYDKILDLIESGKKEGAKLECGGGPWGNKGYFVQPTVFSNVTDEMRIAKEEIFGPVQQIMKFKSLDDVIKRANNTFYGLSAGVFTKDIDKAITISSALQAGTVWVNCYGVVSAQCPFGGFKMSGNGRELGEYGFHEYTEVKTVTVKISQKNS
12-hLO inh: qHTS Assay for Inhibitors of 12-hLO (12-human lipoxygenase) | Polyunsaturated fatty acid lipoxygenase ALOX12 (Homo sapiens), P18054 | purified 12-hLO, xylenol orange hydroperoxide absorbance | Potency, µM (titrated, usually from 57.1 µM), for inactives: at the top dose activity change, negative = inhibition, most hits filed as inhibitors | hit rate 0.12% among 150,000; active = well fitted inhibition curve with a large enough effect; inconclusive = small, poorly fitted or top-dose-only effect; also: potency is read from the fitted curve at half-maximal effect; nearly all actives have a fitted effect of over 55% in size
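150 nM 12hLO, 25 mM Hepes pH 7.0 + 0.01% Triton X-100; cpd preinc 15 min RT; 40 uM arachidonic acid, 30 min RT; Fe-XO 30 min; A573/A405 ratio as read-out.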
HPGD inh: qHTS Assay for Inhibitors of HPGD (15-Hydroxyprostaglandin Dehydrogenase); 15-hydroxyprostaglandin dehydrogenase [NAD(+)] (Homo sapiens), P15428; purified HPGD, NADH fluorescence kinetic, PGE2 substrate; Potency, µM, without a hit: at the top dose activity change, negative = inhibition, hits mostly inhibitors; hit rate 4.3% among 150,000; AID 894, 2007; also: potency is read from the fitted curve at half-maximal effect
Target sequence (P15428 whole entry, looked up): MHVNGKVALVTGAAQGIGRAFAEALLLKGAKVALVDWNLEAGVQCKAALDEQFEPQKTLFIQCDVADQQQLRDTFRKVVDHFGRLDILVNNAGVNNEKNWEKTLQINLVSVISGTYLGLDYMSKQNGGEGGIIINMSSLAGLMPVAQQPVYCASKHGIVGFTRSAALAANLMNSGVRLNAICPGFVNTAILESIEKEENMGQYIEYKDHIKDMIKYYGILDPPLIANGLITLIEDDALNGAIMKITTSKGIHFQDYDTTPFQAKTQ
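NADH formation kinetics: reaction with 30 uM PGE2 and 1 mM NAD+ (final), 20 nM enzyme, Tris-HCl pH 8 with Tween 20, after 15 min compound preincubation at room temperature. Fluorescence change, last versus first of five reads.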
An asterisk follows results filed as active; ? = inconclusive; . = no result given; [ ] = another dose, or the depositor's remark. Unless noted, calls follow the shape of the dose curve; as a rule, active = well fitted inhibition curve with a large enough effect (not every such curve was filed as active); inconclusive = small, poorly fitted or top-dose-only effect, or another doubt; inactive = no such curve, though single readings can be large or run the other way. Unless noted, % is scaled to controls: 0 for no effect and ±100 for the full control effect.

SMILES	PNC assembly inh	Lamin A splicing	ALDH1A1 block	12-hLO inh	HPGD inh
O=C(c1cc2ccccc2oc1=O)N(Cc1cccs1)Cc1cccs1	-20.9	-16.0%	11.2µM*	-6.3%	-21.0%
CCN(CC)S(=O)(=O)c1nnc(NC(=O)COc2ccccc2F)s1	.	4.8%[46 µM]	.	.	.
C/C(CCN1CCCc2nc(C)c(C)cc21)=N\O[C@@H](C)CN1CCCc2nc(C)c(C)cc21	.	.	-2.1%[13.5 µM]	.	.
Cc1ccc(CN2CCN(Cc3ccc(C)o3)[C@@H](C)C2)o1	.	.	5.2%[13.5 µM]	-1.5%[11.4 µM]	-6.2%
CCC(c1nnnn1C(C)(C)CC)N(CCCN1CCOCC1)Cc1cc2cccc(C)c2[nH]c1=O (stereo unspecified)	-26.9	1.1%	?	4.5%	-2.1%
Cc1ccc(S(=O)(=O)NCCSc2nnnn2-c2ccccc2)cc1	?	?	1µM*	-7.2%	-17.6%
Cc1ccc(CNC(=O)/C=C/C(=O)O)cc1	.	?	0.3%	.	.
COc1cccc(C(=O)N(Cc2ccco2)Cc2cc3cccc(C)c3[nH]c2=O)c1	?	-10.4%	14.1µM*	-10.1%	.
O=C1COc2ccc(C(=O)COC(=O)Cn3cnc4ccccc43)cc2N1	?	10.1%	28.2µM*	-6.0%	-11.8%
CC(C)CO/N=C1/[C@H]2O[C@@H]2[C@@H](O)[C@H]2[C@H]1CCn1c(=O)n(-c3ccccc3)c(=O)n12	.	.	10.0%[13.5 µM]	.	.
COc1ccc(Cc2nc(-c3ccc(NC(=O)c4cccnc4)cc3)no2)cc1	-126.1*	?	12.1%	-5.0%	-12.3%
CCNC(=O)Cc1ccc(NC(=O)N2CCCCc3ccccc32)cc1	.	2.9%[46 µM]	.	.	.
COc1ccc(C(c2c(C)[nH]n(-c3ccccc3)c2=O)c2c(C)[nH]n(-c3ccccc3)c2=O)cc1OC	?	-15.4%	8.91µM*	-14.5%	?
CCCCc1nc2c(c3c1C[C@H](C)OC3)CN(C(=O)NCc1ccco1)CC2	.	16.5%[9.22 µM]	5.2%[13.5 µM]	2.2%[11.4 µM]	-6.0%
CCCCn1c(-c2csc(C(C)C)c2)n[nH]c1=S	-109.0*	?	7.94µM*	?	?
Cc1ccsc1/C=N/n1c(-c2ccco2)n[nH]c1=S	?	-4.5%	14.1µM*	-3.2%	14.1µM*
O=c1[nH]n2c(=O)c3c([nH]c2c1N=Nc1cccc(C(F)(F)F)c1)CCCC3	-19.1	?	0.2%	2.1%	-26.6%
COc1ccc(C(=O)NCC2(N3CCN(C)CC3)CCCCC2)cc1	.	8.6%[46 µM]	.	.	.
COc1ccc(OC)c(NC(=O)N2CCCC(C(=O)c3ccccc3OC)C2)c1 (stereo unspecified)	.	.	12.6µM*	.	.
O=C(COC(=O)c1ccncc1)c1ccc(Br)cc1	.	?	4.5%	.	.
O=C1CCCc2cc(S(=O)(=O)NCC3CCC(C(=O)Nc4ccc(Cl)cc4)CC3)ccc2N1 (stereo unspecified)	.	4.5%[46 µM]	.	.	.
c1ccc(-c2cc(N3CCOCC3)nc(-c3ccccc3)n2)cc1	-82.6*	3.7%	-9.0%	-3.3%	-7.2%
Nn1c(Cc2cccc3ccccc23)nnc1SCn1nnc2ccccc2c1=O	?	-4.2%	-0.7%	-2.3%	-15.9%
O=C(c1ccc(CN2CCc3ccccc3C2)cc1)N1CCN(c2ccccc2)CC1	-3.2	-6.8%	?	2.4%	-14.4%
CCN(CC)c1ccc(NC(=O)CN2CCN(c3nc(C)cc(C)n3)CC2)cc1	-4.9	7.7%	7.94µM*	0.5%	?
SMILES	PNC assembly inh	Lamin A splicing	ALDH1A1 block	12-hLO inh	HPGD inh
COc1ccc(N2CC(c3nc(-c4ccccc4C)no3)CC2=O)cc1Cl (stereo unspecified)	.	-7.4%[46 µM]	.	.	.
O=C(Nc1ccc(CCC(=O)N2CCCC2)cc1)c1ncn[nH]1	28.1	7.6%	8.9%	-2.5%	28.2µM*
COc1cccc2cc(C(=O)NCC3CCCO3)c(=O)oc12 (stereo unspecified)	?	-14.1%	?	-0.4%	-24.9%
COc1ccccc1NS(=O)(=O)c1cccc(NC(=O)Nc2cccc(Cl)c2)c1	-85.8*	?	0.7%	?	-21.1%
CCN(CC)C(=O)c1sc(NC(=O)c2ccc(OC)c([N+](=O)[O-])c2)c(C#N)c1C	0.2	-12.8%	-0.8%	-1.7%	17.8µM*
CCOC(=O)C1=C(C)c2ccccc2OC1(C(=O)OCC)C(C)C (stereo unspecified)	.	.	-1.2%	-4.1%[0.00818 µM]	-9.8%
CC(=O)c1ccc(OCCCC(=O)Nc2ccc(C)c(S(=O)(=O)N(C)C)c2)cc1	4.5	?	?	1.7%	-7.8%
O=[N+]([O-])C(=C1Nc2ccccc2N1)C(Cl)=C(Cl)Cl	.	?	6.31µM*	.	.
C[C@@H]1CCC2[C@@H](C)[C@@H](O)O[C@@H]3O[C@@]4(C)CC[C@@H]1[C@@]23OO4 (stereo partly specified)	.	?	?	5.5%	-14.0%
CCCCn1c(NCc2cc(Cl)ccc2O)nc2ccccc21	.	-24.2%[46 µM]	.	.	.
O=C(CSc1nc2ccc(NC(=O)CSc3nnnn3-c3ccccc3)cc2s1)Nc1ccccc1	3.0	-14.1%	?	-2.7%	?
O=C(CSc1nc2ccccc2n1CCc1ccccc1)c1ccc(O)c(O)c1	.	.	14.1µM*	.	.
CC(C)CCn1c(Sc2nc3ccccc3s2)nc2c1c(=O)[nH]c(=O)n2C	?	?	11.2µM*	-11.8%	.
Cc1ccccc1NC(=O)CSC(N)=O	13.3	-4.6%	0.794µM*	-6.2%	?
COC(=O)Nc1ccc2[nH]cc(CCNC(C)=O)c2c1	.	.	5.5%	-1.7%	-6.2%
O=C(CN1CCSc2ccccc21)N1CCN(c2cccc(Cl)c2)CC1	.	-10.4%[46 µM]	.	.	.
CCC[C@@H]1C[C@@]1(CCC)C(NC(=O)c1ccco1)c1ccc(Cl)cc1 (stereo partly specified)	.	.	0.2%	-6.2%	-14.0%
COc1ccc(-c2nc3c(c4c2C[C@H](c2ccccc2)OC4)CN(S(=O)(=O)c2ccc(NC(C)=O)cc2)CC3)c(C)c1	.	-0.5%[9.22 µM]	0.447µM*	-1.8%[11.4 µM]	-0.3%
CC1CCN(C(=O)CCCOc2ccc(Cl)cc2)CC1	-4.4	?	?	-6.6%	2.82µM*
CC(C)CCNC(=O)N1CCN(S(=O)(=O)c2ccc3c(ccn3C)c2)CC1	.	-2.8%[46 µM]	.	.	.
C=C(C)Cn1c(SCC#N)nc2ccccc2c1=O	9.0	-2.7%	10µM*	-5.3%	-15.3%
Cc1ccc(N2C(S)=C(C#N)C(=O)NC2c2ccco2)cc1 (stereo unspecified)	.	14.1%[46 µM]	?	.	.
Cc1ccccc1NC(=O)CSCC(=O)Nc1ccccc1C	-27.7	8.3%	-1.4%	?	17.8µM*
CC(=NCC(=O)O)c1ccccc1	.	.	5.4%[13.5 µM]	-11.1%[11.4 µM]	-0.3%

Assay outcomes as filed in PubChem BioAssay.
